From PubChem BioAssay AID2685 (National Center for Advancing Translational Sciences (NCATS), 2010)
About 2,100 (0.66%) of roughly 320,000 compounds were called active. Inconclusive results (about 53%) are left out. This is one part of a sample in which actives are shown more often than they occur. Calls come from the whole dose curve; as a rule, active = well fitted inhibition curve with a large enough effect in the signal ratio, with a control signal flat (not every such curve was filed as active); inconclusive = small, poorly fitted or top-dose-only effect, or effect the other way, or a change in a side signal; inactive = flat fitted curve, though single readings scatter; the % refers to the signal ratio.

Test: qHTS Assay for Lipid Storage Modulators in Drosophila S3 Cells;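 for cell number change: cells counted by Cell Tracker Red CMTPX staining in the red channel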; for lipid storage change, negative = inhibition: % is set by controls: 0 for no effect and ±100 for the full control effect
Conditions: BODIPY lipid droplet fluorescence, 18-24 h, cells fed with added oleic acid; cell number change: measured here: cell count max response; series mostly up to 46.1 µM
Summary of the method: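 Laser-scanning cytometry quantifies lipid droplet accumulation (500–530 nm total intensity; droplet/cell object ratio) in oleic acid-fed (400 uM added) Drosophila S3 cells treated with a concentration series. 20 uM Triacsin C defined 100% inhibition.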
Potency is the fitted concentration of half-maximal effect.

Compound | Potency | cell number change | lipid storage change, negative = inhibition
Cc1ccc(NC(=S)NC(CO)C(O)c2ccc([N+](=O)[O-])cc2)cc1 (configuration not stated) | inactive | -1.73% | –
Cc1ccc(NC2OC(CO)C(O)C(O)C2O)cc1 (configuration not stated) | inactive | -12.8% | –
O=C(Cc1ccc(S(=O)(=O)N2CCOCC2)s1)Nc1ccc2c(c1)CCC2 | inactive | -23.1% | –
Cc1ccc(C(=O)Nc2onc(C)c2C#N)cc1 | inactive | – | –
COc1ccc(CC(=O)Nc2ccc(/C(C)=N\NC(=O)c3ccc(Br)o3)cc2)cc1 | inactive | 2.49% | –
O=C(O)C1CCCN1C(=O)Oc1ccccc1 (configuration not stated) | 23.1 µM (active) | 0.79% | –
Cc1ccnc(NC(=O)c2ccc(N3C(=O)CCC3=O)cc2)c1 | inactive | -2.76% | –
CSc1sc(C(=O)OC(C)C)c2c1C(=O)CC(C)(C)C2 | inactive | -5.28% | –
O=C(Nc1ccccc1F)C(=O)c1cn(CC(=O)N2CCCCC2)c2ccccc12 | inactive | -5.77% | –
COc1ccc(N2C(=O)C3CCCN3C2=O)cc1 (configuration not stated) | 18.4 µM (active) | 13.7% | –
Oc1cccc(/C=N/Nc2ccc(Cl)nn2)c1 | inactive | 0.54% | –
c1ccc(CNc2ccc(CNc3ncn[nH]3)cc2)cc1 | inactive | 13.8% | –
CC(C)(C)NC(=O)NC(=O)COC(=O)C1=COCCO1 | inactive | -19.1% | –
CS(=O)(=O)c1cccc(C(=O)Nc2cccc(-c3nc4ccccc4[nH]3)c2)c1 | 7.31 µM (active) | -15% | –
O=C(Nc1ccccc1Cl)Nc1ccccc1Cl | inactive | -0.979% | –
COc1ccc(C2(C(=O)Nc3ccc(C(=O)N4CCOCC4)cc3)CCOCC2)cc1 | inactive | 6.9% | –
O=C1c2ccccc2C(=O)N1Cc1ccccc1F | 29.1 µM (active) | 22.2% | –
Cc1ccc(C2C(C(=O)c3cc4ccccc4o3)=C(O)C(=O)N2CCN2CCOCC2)cc1 (configuration not stated) | inactive | -0.236% | –
CCO[C@@H]1OC(C(=O)NC2CC2)=C[C@H](c2csc3ccccc23)[C@H]1CCCO | inactive | 0.265% | –
Nc1nc2c(C(=O)N3CCOCC3)nnn2c2ccccc12 | inactive | 6.42% | –
COc1cc(CN2CCC(Cc3ccccc3)CC2)c([N+](=O)[O-])cc1OC | inactive | 21.3% | –
COCCCn1c(-c2ccc(OC)cc2)nc2nc3ccccc3nc21 | inactive | 5.75% | –
CCc1nn(C(CC)C(=O)NCc2cccs2)c(=O)c2cc3occc3n12 (configuration not stated) | inactive | -4.96% | –

Compound | Potency | cell number change | lipid storage change, negative = inhibition
CC(=O)N1CCN(CCN=CC2=C(O)CC(c3cccs3)CC2=O)CC1 (configuration not stated) | 20.6 µM (active) | -26.6% | –
O=C(/C=C/c1cccs1)c1cc(Cl)ccc1O | inactive | 3.94% | –
COc1ccc(OCC(=O)N/N=C/C2CC=CCC2)cc1 (configuration not stated) | inactive | -11.3% | –
COc1ccccc1NS(=O)(=O)c1ccc2oc(SCc3ccc(F)cc3)nc2c1 | inactive | -19.8% | –
Cc1cc(C)nc(SCC(N)=O)n1 | inactive | 14.6% | –
CC(C)C(C(=O)NCC1CCCO1)N(C(=O)CNS(=O)(=O)c1ccccc1)c1ccc(F)cc1 (configuration not stated) | inactive | 10.5% | –
CC(C)C12CN3CC(C(C)C)(CN(C1)C3(C)C)C2=O | inactive | 8.23% | –
CC(=O)N1CCN(S(=O)(=O)c2cccc(C(=O)OCN3C(=O)c4ccccc4C3=O)c2)CC1 | inactive | 22.4% | –
Cc1ccccc1C(=O)NC1CCN(CC(=O)NCc2ccccc2)CC1 | inactive | 13.5% | –
COC(=O)c1sccc1NC(=O)CC1C(=O)NCCN1C(=O)Nc1cc(Cl)ccc1OC (configuration not stated) | inactive | 13.4% | –
Cc1c(C(=O)NCC2CCCO2)oc2ccc(S(=O)(=O)N3CC(C)CC(C)C3)cc12 (configuration not stated) | – | – | 16.1% [at 9.22 µM] (inactive)
Cc1cccc(C2NC(c3cccc(C)c3)C([N+](=O)[O-])C(C)(C)C2[N+](=O)[O-])c1 (configuration not stated) | 5.17 µM (active) | 3.3% | –
O=C(CSc1nc2ccccc2o1)N1N=C(c2cccs2)CC1c1ccc(F)cc1 (configuration not stated) | inactive | -17.4% | –
COc1ccc(CCNC(=O)CCCOc2cccc(C)c2C)cc1OC | 6.51 µM (active) | -23.6% | –
COCCn1c(C(F)(F)F)ccc(NC(=O)c2ccccc2)c1=O | 8.2 µM (active) | 27.8% | –
Cc1ccc(-c2nnc(Sc3nc4ccccc4o3)c3ccccc23)cc1 | inactive | -15.3% | –
CC(C)[C@H](N)c1cn([C@@H](CC(N)=O)C(=O)N2CCNCC2)nn1 | inactive | 10% | –
CC(C)C(=O)Nc1ccccc1-c1nc2ccccc2[nH]c1=O | inactive | -27.6% | –
Cc1ccnc(NC(=O)CCC(=O)N(CC(=O)NCc2ccccc2)Cc2ccccc2)c1 | inactive | 14.2% | –
Cc1onc(-c2ccccc2Cl)c1C(=O)N1CCN(C=O)CC1 | inactive | – | –
O=C(Cn1cnc2ccccc2c1=O)NCCC(=O)Nc1ccc(F)cc1 | inactive | 20.1% | –
COC(=O)Nc1ccc(Cn2cc(C(F)(F)F)ccc2=O)cc1 | inactive | 17.3% | –
